Results filed as inconclusive are left out. Activity calls are given as the source filed them. Calls come from the whole dose curve; as a rule, active = well fitted curve in the direction sought with a large enough effect; inconclusive = small, poorly fitted or top-dose-only effect, or another doubt; inactive = no such curve, though single readings can be large; an effect the other way counts as inactive or inconclusive.
Assays:
[1] = Cellular Toxicity (caspase-3) Mesangial (AID 660); conditions: mesangial cells, normalized: DMSO 0%, 100 µM tamoxifen 100%; at 91.7 µM (top of the series);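 note: combined caspase 3 and 7 activity read by Caspase-Glo luminescence; cells exposed to compound for 16 h before the caspase read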
Method in brief: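 Mesangial cells, 1000/well, 5 h settle at 37 °C; compound 16 h, 37 °C; Caspase-Glo 3/7 reagent 20 min RT; luminescence. Norm.: DMSO = 0%, tamoxifen 100 uM = 100%. AC50, Hill fit.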

[2] = Cellular Toxicity (caspase-3) SK-N-SH (AID 661);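 note: 0% = DMSO basal and 100% = 10 µM staurosporine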
Method in brief: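 Human neuroblastoma SK-N-SH, 1500 cells/well, 5 hr pre-incubation, then compound 16 hr, 37 °C. Caspase-Glo 3/7 reagent, 1 hr RT, luminescence. Norm. to DMSO/10 uM staurosporine; Hill-fit AC50.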

[3] = Cellular Toxicity (caspase-3) H-4-II-E (AID 663); conditions: H-4-II-E rat hepatoma, scaled: DMSO 0%, 100 µM tamoxifen 100%; at 92.2 µM (top of the series);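 note: cells exposed to compound for 16 hr before readout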
Method in brief: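 Apoptosis induction is scored as increased luminescence from caspase 3/7 substrate cleavage in rat hepatoma H-4-II-E cells exposed to compound for 16 hr. Activity is scaled between DMSO and 100 uM tamoxifen.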

[4] = Cellular Toxicity (caspase-3) Hek293 (AID 664); conditions: HEK293 caspase-3 activation, DMSO = 0%, 100 µM tamoxifen = 100%; at 92.2 µM (top of the series);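 note: cells exposed to compound for 16 h at 37 °C before readout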
Method in brief: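 Cells plated, 5 hr at 37 °C; compounds added; 16 hr at 37 °C; Caspase-Glo 3/7 reagent, 20 min RT; luminescence read. Activation expressed relative to DMSO and 100 uM tamoxifen, AC50 by Hill model.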

[5] = Cellular Toxicity (caspase-3) N2a (AID 665);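 note: compound exposure lasted 16 h at 37 °C before readout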
Method in brief: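 N2a cells, 1500/well, 5 h settle at 37 °C; cpd 16 h, 37 °C; Caspase-Glo 3/7, 1 h RT; luminescence. Norm: DMSO = 0, 10 uM staurosporine = 100%. AC50, Hill fit.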

[6] = Cellular Toxicity (caspase-3) NIH 3T3 (AID 666);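 note: caspase signal read after 16 h compound exposure; 0% = DMSO basal and 100% = 100 µM tamoxifen stimulation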
Method in brief: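 Luminescence from aminoluciferin released by caspase-3/7 cleavage of a peptide substrate served as read-out. Mouse fibroblast NIH 3T3 cells were exposed to compounds over a concentration range for 16 hours, and AC50 values came from standard Hill modelling.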

[7] = Cellular Toxicity (caspase-3) Renal Proximal Tubule (AID 667); conditions: Potency: caspase-3 activation;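 note: cells exposed to compound for 16 hours at 37 °C before detection; 0% = DMSO basal and 100% = 10 µM staurosporine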
Method in brief: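 Caspase 3/7 activation measured by luminescent aminoluciferin release in primary rat proximal tubule cells after 16 hr compound exposure at 37 °C. AC50 from Hill-fitted concentration-response, scaled between DMSO and 10 uM staurosporine.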

[8] = biological target: Cytochrome P450 3A4 (Homo sapiens) (UniProt P08684); assay: qHTS Assay for Inhibitors and Substrates of Cytochrome P450 3A4 (AID 884); note: % is set by controls: 0 for no effect and ±100 for the full control effect; nearly all actives have a fitted effect of over 50% in size
Method in brief: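 20 nM human CYP3A4 with 25 uM Luciferin-PPXE (at KM) in 200 mM KPO4, preincubated 10 min with compound; NADPH regeneration started a 60 min RT reaction. Luciferin detected by luminescence, normalized to 57 uM ketoconazole as full inhibition.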

[9] = Cell Viability - LYMP2-001 (AID 921);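 note: 0% = DMSO only and full inhibition = tetraoctylammonium bromide control wells; nearly all actives have a fitted effect of over 70% in size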
Method in brief: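 Cellular ATP loss read by luciferase luminescence after 24 h compound exposure at 37 C in complete medium. LYMP2-001 lymphoblastoid cells, 2500/well; qHTS concentration-response data fitted with Hill equation for AC50.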

[10] = MultiTox-Fluor Cytotoxicity Assay - LYMP1-001 - Dead Cells (AID 946)
Method in brief: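 AC50 from Hill fit of concentration-response; data normalized to DMSO (basal) and 15 uM tetraoctylammonium bromide (100%). LYMP1-001 lymphoblastoid cells, 2500/well, 16 hr compound at 37 C; dead-cell protease fluorescence, Ex/Em 485/520.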

[11] = MultiTox-Fluor Cytotoxicity Assay - LYMP1-001 - Live Cells (AID 947);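 note: 0% = DMSO only and full inhibition = tetraoctylammonium bromide control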
[12] = Cell Viability - LYMP1-002 - Assay at 16 hr (AID 948);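 note: 0% = DMSO alone and full effect = 92 µM tetraoctylammonium bromide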
Method in brief: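 ATP luminescence (CellTiter-Glo) was measured after 16 hr compound exposure at 37 C of 2500 lymphoblastoid LYMP1-002 cells per well. Concentration-response curves were fitted with the Hill equation to give AC50.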

[13] = MultiTox-Fluor Cytotoxicity Assay - LYMP1-002 - Live Cells (AID 955); note: % is set by controls: 0 for no effect and ±100 for the full control effect
Method in brief: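 Read-out is live-cell protease activity (cell-permeant GF-AFC substrate, fluorescence Ex/Em=405/510), where a decrease indicates acute toxicity. Human lymphoblastoid cells were treated 16 hours at 37 C in a concentration series, and AC50 values came from standard Hill modelling.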

[14] = MultiTox-Fluor Cytotoxicity Assay - LYMP1-002 - Dead Cells (AID 960); note: nearly all actives have a fitted effect of over 60% in size
Method in brief: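 LYMP1-002 cells 2500/well; 5 hr 37 C pre-incubation; compound 16 hr 37 C; MultiTox-Fluor reagent 60 min RT; dead-cell fluor Ex/Em 485/520. Norm. to DMSO (0%) vs 15 uM tetraoctylammonium bromide (100%); Hill AC50.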

[15] = MultiTox-Fluor Cytotoxicity Assay - LYMP1-003 - Dead Cells (AID 961); note: nearly all actives have a fitted effect of over 70% in size
Method in brief: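 Human lymphoblastoid LYMP1-003 cells (2500/well) were treated with compounds for 16 hr at 37 C in complete medium. Dead-cell protease release was read by bis-AAF-R110 fluorescence (Ex/Em 485/520). AC50 came from Hill fits, normalized to DMSO and 15 uM tetraoctylammonium bromide.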

[16] = MultiTox-Fluor Cytotoxicity Assay - LYMP1-003 - Live Cells (AID 962);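 note: cells exposed to compound for 16 hours at 37 °C; 0% = DMSO only and full loss = 92 µM tetraoctylammonium bromide; cytotoxic hits lower the live-cell protease signal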
Method in brief: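 qHTS, 1536-well; 2500 cells/well LYMP1-003; 5 hr 37 C settle; cpd 16 hr 37 C; MultiTox-Fluor reagent 60 min RT; live-cell protease fluor. 405/510; Hill-fit AC50; tetraoctylammonium bromide pos. ctrl.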

[17] = Cell Viability - LYMP1-003 - Assay at 24 hr (AID 963);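 note: plate controls were DMSO only for no effect and tetraoctylammonium bromide positive control for full effect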
Method in brief: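 Cells seeded at 2500/well, 5 hr at 37 C; compounds added; 24 hr at 37 C; CellTiter-Glo added, 30 min room temperature; luminescence read. Decrease in ATP taken as cytotoxicity, AC50 from Hill modelling.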

[18] = Cell Viability - LYMP1-003 - Assay at 40 hr (AID 964); note: % is set by controls: 0 for no effect and ±100 for the full control effect; nearly all actives have a fitted effect of over 60% in size
Method in brief: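 Cells were seeded at 2500 per well and incubated 5 hr at 37 C. Compounds were added across a concentration series and left 40 hr at 37 C. CellTiter-Glo was added for 30 min at room temperature before luminescence reading.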

[19] = Cell Viability - LYMP2-003 (AID 965);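 note: cells exposed to compounds for 24 h before reading; 0% = DMSO only and full effect = 92 µM tetraoctylammonium bromide; nearly all actives have a fitted effect of over 50% in size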
Method in brief: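 CellTiter-Glo luminescence quantified ATP loss after 24 h compound treatment of LYMP2-003 lymphoblastoid cells at 37 C. Titration series were fitted with the standard Hill equation to give AC50.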

[20] = Cell Viability - LYMP2-004 (AID 966);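 note: plate controls were DMSO only for no effect and tetraoctylammonium bromide control for full effect; nearly all actives have a fitted effect of over 65% in size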
Method in brief: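 Cells seeded 2500/well, rested 5 hr at 37 C, dosed across a concentration series, incubated 24 hr at 37 C, then CellTiter-Glo added for 30 min at room temperature and luminescence read. Hill fitting gave AC50.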

Cytochrome P450 3A4 (Homo sapiens), sequence (P08684 whole entry, looked up): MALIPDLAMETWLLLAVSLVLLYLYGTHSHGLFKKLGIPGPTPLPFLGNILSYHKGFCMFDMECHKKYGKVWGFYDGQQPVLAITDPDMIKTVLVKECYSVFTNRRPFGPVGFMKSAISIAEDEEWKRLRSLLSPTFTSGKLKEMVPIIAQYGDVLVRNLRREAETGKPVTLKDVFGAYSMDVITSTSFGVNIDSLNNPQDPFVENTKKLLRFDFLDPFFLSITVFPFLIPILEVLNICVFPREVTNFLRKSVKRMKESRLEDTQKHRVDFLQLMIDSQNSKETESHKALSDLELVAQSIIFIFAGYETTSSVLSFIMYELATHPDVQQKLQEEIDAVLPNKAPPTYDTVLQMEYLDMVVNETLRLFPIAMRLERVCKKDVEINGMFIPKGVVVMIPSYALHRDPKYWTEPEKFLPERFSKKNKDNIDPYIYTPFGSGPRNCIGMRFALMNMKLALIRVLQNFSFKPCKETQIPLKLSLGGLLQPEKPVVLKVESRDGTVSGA

CCNS(=O)(=O)c1ccc(C)cc1
inactive: caspase-3 activation [1] -0.106% | outcome [2] | caspase-3 activation [3] -1.14% | caspase-3 activation [4] -2.66% | outcome [5] | outcome [6] | Potency [7] | Potency [8] | Potency [9] | outcome [10] | outcome [11] | outcome [12] | outcome [13] | outcome [14] | Potency [15] | Potency [16] | Potency [17] | Potency [18] | Potency [19] | Potency [20]

O=C(O)CNC(=O)c1ccc(CO)o1
inactive: caspase-3 activation [1] -0.765% | outcome [2] | caspase-3 activation [3] -0.71% | caspase-3 activation [4] -0.0261% | outcome [5] | outcome [6] | Potency [7] | Potency [8] | Potency [9] | outcome [10] | outcome [11] | outcome [12] | outcome [13] | outcome [14] | Potency [15] | Potency [16] | Potency [17] | Potency [18] | Potency [19] | Potency [20]

Cc1c(C(=O)O)cccc1[N+](=O)[O-]
inactive: caspase-3 activation [1] -0.447% | outcome [2] | caspase-3 activation [3] -0.261% | caspase-3 activation [4] 1.44% | outcome [5] | outcome [6] | Potency [7] | Potency [8] | Potency [9] | outcome [10] | outcome [11] | outcome [12] | outcome [13] | outcome [14] | Potency [15] | Potency [16] | Potency [17] | Potency [18] | Potency [19] | Potency [20]

Cc1ccc(N(C)C)cc1
inactive: caspase-3 activation [1] 0.102% | outcome [2] | caspase-3 activation [3] -1.01% | caspase-3 activation [4] -0.882% | outcome [5] | outcome [6] | Potency [7] | Potency [8] | Potency [9] | outcome [10] | outcome [11] | outcome [12] | outcome [13] | outcome [14] | Potency [15] | Potency [16] | Potency [17] | Potency [18] | Potency [19] | Potency [20]

Nc1cccc(S(=O)(=O)O)c1
inactive: caspase-3 activation [1] -0.0111% | outcome [2] | caspase-3 activation [3] -0.597% | caspase-3 activation [4] -1.89% | outcome [5] | outcome [6] | Potency [7] | Potency [8] | Potency [9] | outcome [10] | outcome [11] | outcome [12] | outcome [13] | outcome [14] | Potency [15] | Potency [16] | Potency [17] | Potency [18] | Potency [19] | Potency [20]

COC(=O)CCC(=O)OC
inactive: caspase-3 activation [1] -0.284% | outcome [2] | caspase-3 activation [3] 0.845% | caspase-3 activation [4] -0.32% | outcome [5] | outcome [6] | Potency [7] | Potency [8] | Potency [9] | outcome [10] | outcome [11] | outcome [12] | outcome [13] | outcome [14] | Potency [15] | Potency [16] | Potency [17] | Potency [18] | Potency [19] | Potency [20]

COCCOC(=O)c1ccccc1C(=O)OCCOC
inactive: caspase-3 activation [1] 1.04% | outcome [2] | caspase-3 activation [3] 0.176% | caspase-3 activation [4] 0.308% | outcome [5] | outcome [6] | Potency [7] | Potency [8] | Potency [9] | outcome [10] | outcome [11] | outcome [12] | outcome [13] | outcome [14] | Potency [15] | Potency [16] | Potency [17] | Potency [18] | Potency [19] | Potency [20]

CCNc1ccccc1
inactive: caspase-3 activation [1] -0.0326% | outcome [2] | caspase-3 activation [3] -0.349% | caspase-3 activation [4] -0.687% | outcome [5] | outcome [6] | Potency [7] | Potency [8] | Potency [9] | outcome [10] | outcome [11] | outcome [12] | outcome [13] | outcome [14] | Potency [15] | Potency [16] | Potency [17] | Potency [18] | Potency [19] | Potency [20]

FC(F)(F)c1cccc(Cl)c1
inactive: caspase-3 activation [1] -0.53% | outcome [2] | caspase-3 activation [3] 0.296% | caspase-3 activation [4] 0.768% | outcome [5] | outcome [6] | Potency [7] | Potency [8] | Potency [9] | outcome [10] | outcome [11] | outcome [12] | outcome [13] | outcome [14] | Potency [15] | Potency [16] | Potency [17] | Potency [18] | Potency [19] | Potency [20]

OC(CCl)CCl
inactive: caspase-3 activation [1] 2.07% | outcome [2] | caspase-3 activation [3] 1.01% | caspase-3 activation [4] 2.01% | outcome [5] | outcome [6] | Potency [7] | Potency [8] | Potency [9] | outcome [10] | outcome [11] | outcome [12] | outcome [13] | outcome [14] | Potency [15] | Potency [16] | Potency [17] | Potency [18] | Potency [19] | Potency [20]

BrC/C=C/CBr
inactive: caspase-3 activation [1] -0.978% | outcome [2] | caspase-3 activation [3] 0.954% | caspase-3 activation [4] 2.1% | outcome [5] | outcome [6] | Potency [7] | Potency [8] | Potency [9] | outcome [10] | outcome [11] | outcome [12] | outcome [13] | outcome [14] | Potency [15] | Potency [16] | Potency [17] | Potency [18] | Potency [19] | Potency [20]

C=CCCCCCCC=C
inactive: caspase-3 activation [1] 4.38% | outcome [2] | caspase-3 activation [3] 1.95% | caspase-3 activation [4] 5.13% | outcome [5] | outcome [6] | Potency [7] | Potency [8] | Potency [9] | outcome [10] | outcome [11] | outcome [12] | outcome [13] | outcome [14] | Potency [15] | Potency [16] | Potency [17] | Potency [18] | Potency [19] | Potency [20]

O=C(O)c1ccc(Cl)cc1Cl
inactive: caspase-3 activation [1] -1.03% | outcome [2] | caspase-3 activation [3] 0.226% | caspase-3 activation [4] 2.7% | outcome [5] | outcome [6] | Potency [7] | Potency [8] | Potency [9] | outcome [10] | outcome [11] | outcome [12] | outcome [13] | outcome [14] | Potency [15] | Potency [16] | Potency [17] | Potency [18] | Potency [19] | Potency [20]
